# Test results from the supplement of paper PMC6555819.
# What was measured:
# Experiment in all cases: PBM binding z-score (relative to random genomic background probes); higher = stronger binding; sequences stand for … in GC…GCGATTGACAGCGTAGAATGAAGG
# [1] = tested on: FXR:RXRa (NR concentration 270 nM, RXRa partner concentration 90 nM)
# Outline: (§1)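 Probes were double-stranded and carried 34-nt variable regions with direct-repeat seeds, single-nucleotide variants, half-site ablations and random human genomic background sequences, printed on custom Agilent 4×180K protein-binding microarrays. Arrays were incubated 1 h with ligand-free nuclear receptor dimers in PBS pH 7.4, 2% milk, 0.02% Triton X-100, 1 mM DTT, 0.2 mg/mL BSA and 0.4 mg/ml salmon testes DNA. Antibodies against each partner (one per run) detected binding, and scanned fluorescence was regression-normalized. Binding z-scores use the random background probes as reference.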
# [2] = tested on: LXRa homodimer (NR concentration 270 nM)
# Outline: as §1
# [3] = tested on: LXRb homodimer (NR concentration 270 nM)
# Outline: as §1
# [4] = tested on: PPARg:RXRa (NR concentration 180 nM, RXRa partner concentration 90 nM)
# Outline: as §1
# [5] = tested on: PPARg:RXRa 270nM:90nM, anti-RXR (NR concentration 270 nM, RXRa partner concentration 90 nM)
# Outline: as §1
# [6] = tested on: PPARg:RXRa 30nM:10nM, anti-RXR (NR concentration 30 nM, RXRa partner concentration 10 nM)
# Outline: as §1
# [7] = tested on: PPARg:RXRa 90nM:30nM, anti-RXR (NR concentration 90 nM, RXRa partner concentration 30 nM)
# Outline: as §1
# [8] = tested on: PPARg:RXRa DBDmut IVT, anti-RXR (DBD mutation: RXRa K156A/R161A, NR concentration 270 nM, RXRa partner concentration 90 nM)
# Outline: as §1
# [9] = tested on: PPARa:RXRa (NR concentration 270 nM, RXRa partner concentration 90 nM)
# Outline: as §1
# [10] = tested on: LXRa:RXRa (NR concentration 270 nM, RXRa partner concentration 90 nM)
# Outline: as §1
Sequence,PBM binding z-score [1],PBM binding z-score [2],PBM binding z-score [3],PBM binding z-score [4],PBM binding z-score [5],PBM binding z-score [6],PBM binding z-score [7],PBM binding z-score [8],PBM binding z-score [9],PBM binding z-score [10]
CCTAGTTGGTCAAGGTCACACCCGCTATAGGTAC,3.45,2.19,1.02,2.92,3.27,1.13,2.4,2.17,–,–
CCGAGTAGGTTACGAGGGGTCATTCAGTGCGAAT,4.94,6.16,–,4.13,4.4,1.73,3.54,4.41,5.09,–
TATTCAGGGTCAAAGGCCAGAGTACGAATGTCGA,7.57,5.36,5.04,8.53,7.7,6.15,7.42,2.47,–,–
CAAACTAGGTCACTAAAGGTCAAAGTCGAATGAC,7.13,10.4,4.07,10.1,8.33,6.31,8.16,8.1,–,–
ATATGTAGGTTAGGGTCAGTCAGAAAGTAGGGAA,–,0.758,1.69,6.72,5.54,3.24,4.97,6.27,4.61,2.82
ATCGAAAGGTCGACGCGGTGAGTATACACCGTTT,–,-0.127,0.391,2.07,2.54,0.887,1.8,-0.0451,3.97,3.4
CGAACTAGGTCGTCCAGGACAGTGAATACATTGA,–,-0.214,-0.486,2.47,1.89,0.4,1.39,5.71,2.09,0.121
TCTAGTCGGTCAAAGGTCACACACTCGAAATGCG,6.97,5.28,2.21,–,10.2,11.1,11.4,5.17,–,–
CCTACTGGTCCAAGGTCATTGATCAGTCAAAGCA,3.53,2.3,0.894,1.77,3.04,0.847,2.12,0.394,–,–
AGCGAAAGGTCGAGGTGAGTATAGAGAAAGGGAA,–,-0.189,-0.246,3.81,4.31,1.4,3.37,0.228,4.51,3.18
ACTCGGAGGACAAAGGTCAGGGCTACGCCAGTGA,4.61,1.43,-0.0403,9.17,7.08,5.85,7.6,0.813,–,–
CGTCCAAGGTCAGCGGGTCAGTGAAAGCGACGTG,5.98,0.175,-0.324,4.41,4.84,1.19,2.81,3.12,–,–
ATATGTAGGTTAAGCGTCATTCAGGTTGGTTCGC,–,0.422,0.251,6.75,6.77,5,6.63,7.13,4.16,1.08
CGAACTAGGTCGCCAGGACAGTGAAGAGGTTGGA,–,-0.593,-0.928,2.71,2.49,0.111,1.62,5.94,2.09,0.158
CAAACTAGGTCACGAGAGGTCAAAGTCGAATGAC,–,8.5,2.4,10.7,8.59,6.83,8.87,8.71,6.78,8.28
AATAAAGGGTCATCGTAGGCCAGAGTACGCACAG,–,3.35,2.31,7.14,6.58,3.39,5.44,3.16,5.96,6.44
AGAATGAGGTCATTAAGATCAGGGAATTGCGGTC,–,2.12,1.68,6.93,6.63,3.8,5.83,6.03,6.05,5.58
CCTACTGGGTCAAAGGTCATTGATTCCAATGCTC,7.5,5.27,1.18,–,11.2,12.3,13,7.6,–,–
CAAACCAGGTCAAGAGGTCAAAGTCCGCTTCCCG,–,6.64,1.8,8.56,7.51,5.51,7.2,5.93,6.68,6.66
ACTAGTTGGTCAGCTGAGGTCACACCCAATTCGG,2.83,2.07,0.443,1.54,2.06,0.239,1.19,1.35,–,–
GGAACGAGGTCATTCGAGTTGATAGCATGGCGAT,–,1.91,1.68,6.59,6.55,3.27,5.58,5.42,5.98,6.43
CAAACTAGGTCACCGAAAGGTCAAAGTCCGCATG,7.31,7.45,2.39,–,8.22,6.51,8.62,8.72,–,–
CAAACCAGGTCACAGAGGTCAAAGTCCGTGCGTA,–,7.74,2.6,8.73,7.69,5.28,7.12,6.56,6.49,6.8
TCTAGTTGGTCACGGAGGTCACAAACGACGGGTA,2.95,2.21,0.892,3.15,3.83,3.19,3.12,2.44,–,–
TAGCCTAAGTCATGCGGGCCAGTATAGTGTCGGC,–,-0.595,-1.13,-0.117,-0.602,-0.673,-0.77,-0.333,-0.167,-0.396
TAGCCTAGGTCACATCGGGCCAGTATACGCTATA,–,0.038,0.0362,2.64,2.61,0.683,1.59,2.1,3.16,3.44
GCTAGTTGGTCAGTAAAAGGTGACACACCGGTCG,0.000592,-0.18,-0.568,0.834,1.59,-0.104,1.02,0.643,–,–
